Only some compounds are listed: those with a hit (about 11% of all), similar ones and a draw of the others.
G9a block: qHTS Assay for Inhibitors of Histone Lysine Methyltransferase G9a | Potency, µM (top dose mostly 102 µM), for the others: at the top dose activity, negative = inhibition, usual class: inhibitors | AID 504332, 2011 | Histone-lysine N-methyltransferase EHMT2 (Homo sapiens), Q96KQ7 | G9a H3K9 monomethylation, AlphaScreen, 2 h | 350,000 tested, 8.8% active; further: on the % scale 0 is the no-effect control and ±100 the full control effect; nearly all actives have a fitted effect of over 75% in size
Target sequence (Q96KQ7 913-1193 limits assumed): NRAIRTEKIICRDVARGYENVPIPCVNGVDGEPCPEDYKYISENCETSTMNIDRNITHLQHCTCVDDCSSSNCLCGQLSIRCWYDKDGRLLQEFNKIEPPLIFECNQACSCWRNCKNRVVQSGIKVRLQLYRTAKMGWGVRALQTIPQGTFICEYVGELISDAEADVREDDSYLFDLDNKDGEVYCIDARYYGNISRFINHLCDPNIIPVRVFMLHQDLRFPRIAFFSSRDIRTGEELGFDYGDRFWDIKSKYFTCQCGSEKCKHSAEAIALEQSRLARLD
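G9a (20 nM) preincubated 15 min RT with compounds, then 500 nM biotinylated H3K9 peptide and 20 uM SAM added; 2 h RT reaction. Monomethyl-H3K9 product detected by AlphaScreen with anti-H3K9me1 antibody, streptavidin donor and anti-rabbit IgG acceptor beads.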
L3MBTL1 inh: qHTS Assay for the Inhibitors of L3MBTL1; AlphaScreen L3MBTL1–H3K9me1 peptide binding; 230,000 tested, 0.66% active; Potency, µM (series often up to 57.1 µM), without a hit: at the top dose activity, negative = inhibition, actives largely listed as inhibitors; further: on the % scale 0 is the no-effect control and ±100 the full control effect; nearly all actives have a fitted effect of over 60% in size
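Displacement of a biotinylated histone H3(1-15) peptide monomethylated at Lys9 (75 nM) from L3MBTL1 (50 nM) was measured by AlphaScreen after a 30 min room-temperature compound incubation; cefsulodin titration served as intraplate control.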
HP1b chromo inh: HTS for Inhibitors of HP1-beta Chromodomain Interactions with Methylated Histone Tails | Chromobox protein homolog 1 (Homo sapiens), P83916 | AlphaScreen HP1-beta / biotin-H3K9me3 peptide binding | Potency, µM (titrated, usually from 114 µM), for inactives: at the highest dose activity change, negative = inhibition, usual class: inhibitors | 390,000 tested, 0.56% active; further: nearly all actives have a fitted effect of over 70% in size
Target sequence (P83916 whole entry, looked up): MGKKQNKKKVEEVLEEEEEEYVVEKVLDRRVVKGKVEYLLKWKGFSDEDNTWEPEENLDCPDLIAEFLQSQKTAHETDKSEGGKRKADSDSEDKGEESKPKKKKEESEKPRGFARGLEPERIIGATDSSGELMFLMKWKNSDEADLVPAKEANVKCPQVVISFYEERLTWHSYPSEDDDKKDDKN
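Compound inhibition of the preformed complex between 50 nM HP1-beta and 50 nM biotinylated H3K9me3 peptide was read by AlphaScreen. Buffer was PBS pH 7.4 with 0.01% Tween-20. Incubations ran 30 min at room temperature, with 10 ug/mL donor/acceptor beads.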
JMJD2A Tudor inh: qHTS Assay for Inhibitors of JMJD2A-Tudor Domain; Lysine-specific demethylase 4A (Homo sapiens), O75164; AlphaScreen JMJD2A-Tudor / H3K4me3 peptide binding; Potency, µM (doses to about 114 µM), for the others: at the top dose activity change, negative = inhibition, actives largely listed as inhibitors; 390,000 tested, 4.4% active; AID 504339, 2011; further: on the % scale 0 is the no-effect control and ±100 the full control effect; nearly all actives have a fitted effect of over 50% in size
BAZ2B inh: qHTS Assay for Inhibitors of BAZ2B | Bromodomain adjacent to zinc finger domain protein 2B (Homo sapiens), Q9UIF8 | AlphaScreen BAZ2B-H3K14Ac peptide displacement | Potency, µM (top dose mostly 114 µM), for inactives: at the top dose activity change, negative = inhibition, hits mostly inhibitors | 360,000 tested, 4.4% active | AID 504333, 2011; further: on the % scale 0 is the no-effect control and ±100 the full control effect; nearly all actives have a fitted effect of over 60% in size
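AlphaScreen displacement: compounds (up to 110uM) incubated 30 min at room temperature with a preformed 50 nM BAZ2B/50 nM biotinylated H3K14Ac peptide complex in PBS pH 7.4 with Tween-20. Donor and acceptor beads at 10 ug/mL final added, 20 min light-protected before reading.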
An asterisk follows results filed as active; ? = inconclusive; / = no result given; [ ] = remark or other dose. The call rests on the fitted dose curve; in most records, active means well fitted inhibition curve with a large enough effect; inconclusive means small, poorly fitted or top-dose-only effect; inactive means no such curve, though single readings can be large or run the other way. Potency means the concentration at half of the fitted maximal effect.

SMILES	G9a block	L3MBTL1 inh	HP1b chromo inh	JMJD2A Tudor inh	BAZ2B inh
c1cc2c3c(cccc3c1)NC1(CCCCCC1)N2	4.5µM*	-4%	-2%	-9%[57.1 µM]	-35%
Cc1oc(-c2ccc(Cl)cc2)cc1C(=O)O	/	/	8%	-18%	-12%
CC1CCN(c2ccc(NC(=O)c3ccc([N+](=O)[O-])o3)cc2)CC1	35µM*	-9%	-1%	-26%	-31%
Cc1cc(N=Nc2ccc(C)c(N=Nc3cc(C)c(N)cc3N)c2)c(N)cc1N	40µM*	/	?	50µM*	40µM*
COc1ccc(CCN(C)C(=O)CSc2nc3ncc(Cl)cc3[nH]2)cc1OC	?	5%	24%	-10%	-1%
Clc1cccc(N/N=C/c2ccc(N3CCOCC3)cc2)c1	32µM*	-14%	-3%	?	-8%[57.1 µM]
COc1cc(C(=O)NCC(c2ccco2)N2CCCC2)ccc1OCc1ccc(Cl)cc1Cl (centres undefined)	/	/	3%	?	/
O=C(Nc1ccc(N2CCCCC2)cc1)c1ccc([N+](=O)[O-])o1	40µM*	/	?	11µM*	28µM*
CCc1nn(CC(=O)N2CCN(c3cccc(C)c3C)CC2)c(=O)c2cc3occc3n12	-8%[59 µM]	/	14%	-2%	-1%
CCCN1Cc2cccc(C(=O)Nc3ccc(OC)cc3OC)c2C1=O	-4%[59 µM]	/	21%	-13%	/
O=C(c1ccc2c(=O)n(CCc3ccccc3)c(=O)[nH]c2c1)N1CCN(C(=O)c2ccco2)CC1	/	/	31%	-7%	/
COc1ccccc1NC(=O)C1=C(C)Nc2nc(SCc3ccccc3)nn2C1c1cccc(O)c1 (centres undefined)	-3%[59 µM]	/	15%	-17%	0%
COC(=O)C(C(=O)OC)C(c1ccccc1)C(C(=O)c1ccccc1)[N+](=O)[O-] (centres undefined)	50µM*	4%	27%	-20%	-13%
CCNC(=O)N(C)C[C@H]1N[C@@](C)(C(=O)OC)[C@H]2C(=O)N(C)C(=O)[C@@H]12	/	-1%	27%	89µM*	/
COc1ccc(NC(=O)c2ccc(-c3ccc([N+](=O)[O-])cc3)o2)cc1OC	79µM*	-14%	-17%	?	?
CC(=O)NC(=S)Nc1ccc(NC(=O)COc2ccc(Cl)cc2)cc1	5.6µM*	/	43%	-5%	-1%
Oc1[nH]c2ccccc2c1C=Nc1ccc2c(c1)OCCO2	-5%	-7%	-7%	?	35µM*
c1ccc(NN=C2c3ccccc3-c3ccccc32)cc1	/	/	3%	-27%	/
O=C(Nc1cccc(F)c1)[C@H](CSCc1ccccc1)N1Cc2ccccc2C1=O	-39%[59 µM]	/	28%	-16%	-12%
CCn1c(CC(=O)Nc2ccccc2OC)nnc1SCC(=O)Nc1ccccc1F	2%	7%	47%	-3%	-13%
COc1ccccc1CNC(=O)C(=O)NCC(c1ccco1)S(=O)(=O)c1ccc(C)cc1 (centres undefined)	-6%[59 µM]	/	15%	-22%	-9%
Cc1cc(N)ccc1NC(=O)CN1CCCC1	25µM*	/	?	22µM*	50µM*
O=C(CN1C(=O)NC2(CCCC2)C1=O)Nc1cc(S(=O)(=O)N2CCOCC2)ccc1OCC(F)(F)F	?	/	18%	4%	-11%
CCOc1ccc(S(=O)(=O)N2CCN(C(=O)CCOc3ccccc3C)CC2)cc1	13µM*	-2%	26%	-2%	8%
Cc1cccc(N(C)C(=O)CCS(=O)(=O)c2cccc3nonc23)c1	12%[12.7 µM]	/	17%	-6%	11%
SMILES	G9a block	L3MBTL1 inh	HP1b chromo inh	JMJD2A Tudor inh	BAZ2B inh
O=C(O)c1ccc(N/N=C/C=C/c2ccccc2)cc1	71µM*	/	7%	-31%	?
CC(=O)Nc1ccc(S(=O)(=O)N(Cc2ccccc2)Cc2ccccc2)cc1	-2%[59 µM]	/	28%	-18%	-8%
O=C(NC1CC1)C1=NOC(CNc2ncc(C(F)(F)F)cc2Cl)C1 (centres undefined)	2%	/	26%	-13%	4%
Cc1ccc(CN2C(=O)SC(Nc3ccc(Cl)cc3)C2=O)cc1 (centres undefined)	7%[59 µM]	/	42%	8%	12%
CCOc1cc(N2CCOCC2)c(OCC)cc1NC(=O)C1CCCC1	7.9µM*	/	9%	-8%	-3%
Cc1nn(CCc2n[nH]c(=S)n2-c2ccc(F)cc2)c(C)c1[N+](=O)[O-]	2.2µM*	/	13%	18µM*	5%
Cc1ccc(Cl)cc1NS(=O)(=O)c1ccc2oc(=O)c3ncn(C)c3c2c1	-10%[59 µM]	/	31%	6%	-21%
NS(=O)(=O)c1cccc(NC(=O)COC(=O)Cc2ccc(S(=O)(=O)N3CCCCC3)s2)c1	45µM*	-2%	38%	-26%	?
C=CCOc1c(Br)cc(/C=N/n2c(CC)n[nH]c2=S)cc1Br	?	-2%	16%	?	-3%
CCN(CC)S(=O)(=O)c1ccc2c(c1)nc(SC(C)C(=O)NCC1CCCO1)n2CC (centres undefined)	79µM*	/	6%	-14%	-18%
Cc1ccc2nc(SCC(=O)Nc3cc([N+](=O)[O-])ccc3F)[nH]c2c1	25µM*	-3%	24%	-15%	?
CCN(C(=O)c1ccc(Cl)cc1[N+](=O)[O-])c1ccccc1C	40µM*	-22%	24%	-19%	-38%
Cc1ccc(NC(=O)[C@H](CSCc2ccccc2)N2Cc3ccccc3C2=O)cc1	-7%[59 µM]	/	32%	-10%	-17%
Cc1ccccc1Nc1c(-c2ccc(Cl)cc2)nc2c(C)cccn12	-27%[59 µM]	/	5%	-11%	-4%
Cc1ccc(C)c(NC(=O)Cn2c(=O)n(Cc3ccc4c(c3)OCO4)c(=O)c3ccccc32)c1	-38%[59 µM]	/	46%	-8%	0%
COc1ccccc1/C=C1\CCCC2=C1Nc1nnnn1C2c1ccccc1OC (centres undefined)	10µM*	-4%	7%	?	?
OC[C@@H](O)[C@H](O)C(/C=N/Nc1ccccc1)=N\Nc1ccccc1	?	/	?	79µM*	?
CCCCC(=O)Nc1cc(Cl)ccc1C(=O)O	25µM*	-2%	46%	5%	?
O=C(Cn1c(=O)n(Cc2ccco2)c(=O)c2sc3ccccc3c21)Nc1ccc(F)cc1F	-4%[59 µM]	/	35%	-16%	-11%
N#CC1=C(c2ccccc2)/C(=C/c2ccccc2)OC1=O	13µM*	/	?	?	22µM*
COc1cc(C2CC(=O)Oc3c(C(CCN4CCCC(C)C4)c4ccc(N(C)C)cc4)c(OC)cc(OC)c32)cc(OC)c1OC (centres undefined)	?	/	?	40µM*	35µM*
CCOC(=O)c1c(NC(=O)CSc2nnc(CNc3ccc(F)cc3)o2)sc(C(C)=O)c1C	33%[2.33 µM]	/	28%	-35%	50µM*
CN(C)CCCN(C(=O)c1ccc(S(=O)(=O)N2CCCC2)cc1)c1nc2c(F)cc(F)cc2s1	?	-1%	-1%	-19%	5%
